The list is not random: actives were taken first. Their share in the collection is about 31%.
CYP2C9 inhib – blockers of cytochrome P450 2C9 activity – biochemical, luminescence, ADME assay, primary screen. AID 777, 2007. hit rate 20% among 96,000. inhibition, % at 5 µM. CYP2C9 Supersomes, luciferin-H conversion;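 active means blocking of liver enzyme CYP2C9 beyond about 50% at 5 µM, limit read from the data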
PLAP activator – PLAP enzyme activators, biochemical, luminescence, HTS | Alkaline phosphatase, placental type (Homo sapiens), P05187 | purified PLAP enzyme, luminescent substrate read-out; stronger effect = higher value | activation fold at 20 µM | hit rate 1.2% among 96,000; in the data active means activation fold above about 2
CYP2C19 inhib – blockers of cytochrome P450 2C19 activity – biochemical, luminescence, ADME assay, primary screen; AID 778, 2007; CYP2C19 Supersomes, luciferin-H EGE luminescence, 30 min; hit rate 21% among 96,000; inhibition, % at 5 µM;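 active means CYP2C19 inhibition above a set limit at 5 µM in the primary screen, cut at about 50% in these data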;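 further: plate controls were negative control wells for no effect and 2.5 mM tranylcypromine positive control for full effect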
Target sequence (P33261 whole entry, looked up): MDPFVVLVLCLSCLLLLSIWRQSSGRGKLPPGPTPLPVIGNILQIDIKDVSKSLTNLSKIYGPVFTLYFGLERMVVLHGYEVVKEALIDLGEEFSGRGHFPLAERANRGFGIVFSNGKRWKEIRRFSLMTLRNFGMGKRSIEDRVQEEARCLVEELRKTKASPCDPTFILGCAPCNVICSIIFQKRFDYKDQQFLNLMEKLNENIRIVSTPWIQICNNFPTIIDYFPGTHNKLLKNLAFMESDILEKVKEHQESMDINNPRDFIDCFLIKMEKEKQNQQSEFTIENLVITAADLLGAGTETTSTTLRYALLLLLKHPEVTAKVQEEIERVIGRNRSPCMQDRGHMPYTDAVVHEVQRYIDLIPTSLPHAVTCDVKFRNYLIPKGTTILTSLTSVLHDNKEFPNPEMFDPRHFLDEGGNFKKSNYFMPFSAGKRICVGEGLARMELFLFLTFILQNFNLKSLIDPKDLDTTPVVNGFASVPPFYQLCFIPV
CYP2C19 activ – human CYP2C19 activators, primary screen, biochemical, luminescence; 96,000 tested, under 10 active; Cytochrome P450 2C19 (Homo sapiens), P33261; recombinant CYP2C19, luciferin-H EGE luminescence; stronger effect = higher value; 0 = fully inhibited enzyme, 1 = untreated enzyme; AID 1025, 2008; activation factor at 5 µM;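 active means activation factor of at least 2 at 5 µM in the primary screen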;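 further: 0 = wells with 2.5 mM tranylcypromine and 1 = vehicle-only wells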
CYP2C9 activ – human CYP2C9 activators, primary screen, biochemical, luminescence | Cytochrome P450 2C9 (Homo sapiens), P11712 | recombinant CYP2C9, luciferin-H conversion; stronger effect = higher value; factor 1 = untreated enzyme, 0 = blocked | activation factor at 5 µM | hit rate 1.4% among 96,000 | AID 1024, 2008;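 active means activation factor of 2 or more for CYP2C9 at a 5 µM dose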;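 further: 0 = sulfaphenazole-blocked wells and 1 = vehicle-only wells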
The depositor's hits bear a star.

SMILES	CYP2C9 inhib	PLAP activator	CYP2C19 inhib	CYP2C19 activ	CYP2C9 activ
COc1cccc(CN(C)CC(=O)NC(=O)NCc2ccco2)c1	28.9	1.4	58.1*	0.4	0.7
CCCCn1c(-c2ccco2)nc2ccccc2c1=O	23.5	1	29.2	0.7	0.8
O=C(NCCCN1CCN(c2ccc(F)cc2)CC1)c1cccc(N2CCCC2=O)c1	28.5	1.5	80.2*	0.2	0.7
CCOC(=O)c1cnc(NCc2ccccc2)nc1C	61.6*	1	51.2*	0.5	0.4
NC(=O)c1sc2nc3c(c(-c4cccs4)c2c1N)CCCCC3	-7.9	1	-13.4	1.1	1.1
CC(C(=O)N1CCN(c2ccc(Cl)cc2)CC1)c1ncc(C(F)(F)F)cc1Cl (stereo unspecified)	28.8	1.2	52.2*	0.5	0.7
Cc1cc(NC(=O)C2CCCN(S(=O)(=O)c3cnc[nH]3)C2)ccc1Br (stereo unspecified)	94.1*	1.9	96.8*	0	0.1
Cc1ccc(S(=O)(=O)NCCc2ccncc2)cc1	50.7*	1	97.4*	0	0.5
c1ccc(CSc2nnc(Cc3ccccn3)o2)cc1	-5.1	1.1	9.0	0.9	1.1
CCCn1nnnc1NCc1ccccc1OCc1cccs1	41.6	0.8	24.5	0.8	0.6
Cn1c(-c2ccc(CN3CCCCC3)o2)nc2ccccc21	1.7	1	4.9	1	1
CCn1c(CNC(=O)c2ccco2)nnc1SCC(=O)Nc1cc(C(F)(F)F)ccc1Cl	1.5	1	31.7	0.7	1
CC1CCN(S(=O)(=O)c2cc(Cl)ccc2Br)CC1	-212.9	1.2	98.2*	0	3.1*
OC1C=CSc2nc3ccccc3n21 (stereo unspecified)	-41.5	0.9	-12.1	1.1	1.4
CC1(C)CC(=O)c2c(-c3cccs3)n[nH]c2C1	51.7*	1.2	79.0*	0.2	0.5
COc1ccc(C2C3=C(CC(c4ccco4)CC3=O)Nc3ccccc3N2C(C)=O)cc1 (stereo unspecified)	81.2*	1.6	48.1	0.5	0.2
Cc1nn(CC(=O)N2CCN(Cc3ccccc3)CC2)c(=O)c2ccccc12	-12.6	1.6	74.9*	0.3	1.1
Cc1nnc(SCC(=O)N2c3ccccc3Sc3ccccc32)n1N	2.9	0.9	21.7	0.8	1
CC(C)CNC(=O)NC(=O)COc1ccc(C=O)cc1	83.3*	1	94.9*	0.1	0.2
CCc1sc(N(C(=O)Cc2ccccc2)c2ccc(F)cc2)nc1-c1ccccc1	50.9*	0.8	86.3*	0.1	0.5
COc1ccccc1S(=O)Cc1ccc(C(=O)NCc2ccccc2Cl)o1 (stereo unspecified)	26.3	1	35.5	0.6	0.7
CC(=O)c1cccc(S(=O)(=O)N2CCN(c3nc4cc(C)cc(C)c4cc3C#N)CC2)c1	67.0*	1.6	58.4*	0.4	0.3
O=C1/C(=C/c2cccnc2)Oc2cc(OS(=O)(=O)c3ccc(Cl)cc3)ccc21	50.5*	1.4	26.0	0.7	0.5
Cc1ccc(C(=O)Nc2nnc(C3CCCCC3)s2)o1	-4.0	1	4.1	1	1
Cc1cccc(S(=O)(=O)c2c(N)n(/N=C/c3ccccc3)c3nc4ccccc4nc23)c1	54.7*	1.4	2.3	1	0.5
SMILES	CYP2C9 inhib	PLAP activator	CYP2C19 inhib	CYP2C19 activ	CYP2C9 activ
c1ccc(N2CCN(c3nnnn3-c3ccccc3)CC2)cc1	93.2*	1.2	99.8*	0	0.1
O=C(NC1CCCC1)C(c1ccco1)N(Cc1ccccc1)C(=O)c1csnn1 (stereo unspecified)	29.5	0.8	71.1*	0.3	0.7
COc1ccc(-n2cnnc2SCC(=O)c2ccc(S(=O)(=O)N3CCOCC3)cc2)cc1	19.1	1.7	20.5	0.8	0.8
COc1ccc(N(CC(=O)NCc2ccc3c(c2)OCO3)S(C)(=O)=O)cc1OC	13.3	0.9	19.3	0.8	0.9
Cc1cc(C)n(-c2nc(NCCC(C)C)c3c4c(sc3n2)COC(C)(C)C4)n1	30.5	2.9*	9.2	0.9	0.7
Cc1cc(C)n(C(=O)CCNC(=O)c2ccccc2Br)n1	-112.4	1	4.2	1	2.1*
CCOC(=O)C1CCN(C(=O)CCc2ccccc2)CC1	45.9	1.1	70.7*	0.3	0.5
O=C(CCCCn1c(=O)[nH]c2ccsc2c1=O)NCC1CCCO1 (stereo unspecified)	-4.1	0.9	-7.3	1.1	1
O=C(CSc1nc(N2CCCCC2)nc(N2CCCCC2)n1)c1ccccc1	78.8*	1.2	47.4	0.5	0.2
CCOC(=O)Cn1c(S(=O)(=O)Cc2ccccc2)nc2ccccc21	3.8	0.9	35.4	0.6	1
COc1nc(OC)nc(N2CCC(NC(=O)C(Cc3ccc(C(C)C)cc3)NC(C)=O)CC2)n1 (stereo unspecified)	57.1*	1.4	36.2	0.6	0.4
CC1C(=O)CCN(C(C)(C)C)C1C (stereo unspecified)	13.2	1	-5.4	1.1	0.9
O=S(=O)(c1ccccc1Cl)N1CCCC(c2nc(-c3cccnc3)no2)C1 (stereo unspecified)	78.7*	1.4	95.0*	0.1	0.2
O=C(O)CSCC(=O)Nc1cccc2ccccc12	-7.2	1.3	-20.7	1.2	1.1
O=C(N1CCOCC1)C(F)(F)C(=O)N1CCOCC1	10.5	1.1	-3.2	1	0.9
COc1ccc(OCC(=O)Nc2ccccc2OC)cc1	2.1	0.9	63.1*	0.4	1
CC1CCN(C(=O)c2ccc3c(c2NCCO)C(=O)c2ccccc2C3=O)CC1	23.5	1.2	81.1*	0.2	0.8
CCn1ccc(C(=O)NC2=C(C#N)CCC2)n1	6.1	1.2	9.8	0.9	0.9
CC1CC(=O)C2=C(C1)Nc1ccccc1N(C(=O)COc1ccccc1)C2c1ccco1 (stereo unspecified)	48.0	1	56.3*	0.4	0.5
COc1ccc(C(C(=O)NC2CCCCC2)N(Cc2cccs2)C(=O)Cc2c[nH]c3ccccc23)cc1OC (stereo unspecified)	85.3*	1.1	-4.8	1	0.1
CCOC(=O)c1oc2ccccc2c1NC(=O)c1cc(OC)cc(OC)c1	13.4	1.1	8.3	0.9	0.9
CC(=O)c1cc2c(cc1NS(=O)(=O)c1ccc(C)cc1)OCO2	-11.9	0.9	63.0*	0.4	1.1
CCCCN=C(C)c1c(O)c2ccccc2oc1=O	55.6*	0.9	84.9*	0.2	0.4
CCCS(=O)(=O)C(=C(Nc1ccc(OC)cc1)Nc1ccc(OC)cc1)S(=O)(=O)CCC	-4.9	1	-14.6	1.1	1
O=C1CCC([N+](=O)[O-])C(c2cccc(Cl)c2Cl)N1 (stereo unspecified)	10.9	1.1	-10.9	1.1	0.9
CCCc1[nH]nc2c1C(c1cccc(OC)c1)C(C#N)=C(N)O2 (stereo unspecified)	76.2*	1.5	72.9*	0.3	0.2

Screening data as filed in PubChem BioAssay.
